# HP1b chromo inh: HP1-beta chromodomain-methylated histone interaction inhibition; P83916; AlphaScreen HP1-beta / biotin-H3K9me3 peptide binding; Potency, µM (series often up to 114 µM), inactives show at the highest dose activity change, negative = inhibition, hits mostly inhibitors; 390,000 compounds, 0.56% hits; AID 540317; further: potency means the concentration at half of the fitted maximal effect; nearly all actives have a fitted effect of over 70% in size
# Target sequence (P83916 whole entry, looked up): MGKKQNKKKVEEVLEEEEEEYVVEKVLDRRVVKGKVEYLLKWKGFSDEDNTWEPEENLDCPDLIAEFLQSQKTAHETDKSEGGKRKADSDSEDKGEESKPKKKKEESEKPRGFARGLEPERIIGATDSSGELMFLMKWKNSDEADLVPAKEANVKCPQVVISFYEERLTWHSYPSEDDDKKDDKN
#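 HP1-beta protein (50 nM final) preincubated 30 min at room temperature with biotinylated H3(1-18)K9me3 peptide (50 nM) in PBS pH 7.4, 0.01% Tween-20, then compound added for 30 min. AlphaScreen streptavidin donor/nickel chelate acceptor beads (10 ug/mL final), 30 min dark, luminescence read.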
# PLK1 PBD inh: PLK1 (human) polo-box domain binding inhibition. Plk1 PBD binding of FITC phosphopeptide, fluorescence polarization. Potency, µM, for the others: max response, negative = inhibition, actives largely listed as inhibitors. 360,000 compounds, 2.8% hits. AID 720504; further: potency means the concentration at half of the fitted maximal effect; series mostly up to about 57 µM; on the % scale 0 is the no-effect control and ±100 the full control effect; nearly all actives have a fitted effect of over 65% in size
# JMJD2A Tudor inh: inhibitors of human JMJD2A Tudor domain; O75164; AlphaScreen JMJD2A-Tudor / H3K4me3 peptide binding; Potency, µM (doses to about 114 µM), for the others: at the top dose activity change, negative = inhibition, actives largely listed as inhibitors; 390,000 compounds, 4.4% hits; AID 504339; further: potency means the concentration at half of the fitted maximal effect; on the % scale 0 is the no-effect control and ±100 the full control effect; nearly all actives have a fitted effect of over 50% in size
# BAZ2B inh: blocks human BAZ2B. AlphaScreen BAZ2B-H3K14Ac peptide displacement. 360,000 compounds, 4.4% hits. Potency, µM (top dose mostly 114 µM), without a hit: at the highest dose activity change, negative = inhibition, usual class: inhibitors; further: potency means the concentration at half of the fitted maximal effect; on the % scale 0 is the no-effect control and ±100 the full control effect; nearly all actives have a fitted effect of over 60% in size
#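 BAZ2B 50 nM plus b-H3(5-23)K14Ac 50 nM, PBS pH 7.4/0.01% Tween-20, 30 min RT; compound added (max 110 uM), 30 min RT; streptavidin donor/Ni-chelate acceptor beads 10 ug/mL final, 20 min dark; AlphaScreen read.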
# G9a block: G9a (human) methyltransferase inhibition. G9a H3K9 monomethylation, AlphaScreen, 2 h. Q96KQ7. 350,000 compounds, 8.8% hits. Potency, µM (series often up to 102 µM), without a hit: at the top dose activity, negative = inhibition, usual class: inhibitors; further: potency means the concentration at half of the fitted maximal effect; on the % scale 0 is the no-effect control and ±100 the full control effect; nearly all actives have a fitted effect of over 75% in size
# Target sequence (Q96KQ7 913-1193 limits assumed): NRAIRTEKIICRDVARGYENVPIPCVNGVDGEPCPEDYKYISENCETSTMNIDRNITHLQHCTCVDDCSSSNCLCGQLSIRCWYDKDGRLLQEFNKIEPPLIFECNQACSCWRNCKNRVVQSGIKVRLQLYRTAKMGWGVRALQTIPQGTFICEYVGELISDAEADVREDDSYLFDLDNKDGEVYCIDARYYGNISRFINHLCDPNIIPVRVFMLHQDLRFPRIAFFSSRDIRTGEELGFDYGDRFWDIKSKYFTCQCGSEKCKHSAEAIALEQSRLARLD
#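 Methyltransferase reactions run at room temperature for 2 h (20 nM enzyme, 500 nM biotin-H3K9 peptide, 20 uM SAM) after a 15 min compound preincubation; product detected by AlphaScreen beads and anti-H3K9me1 antibody.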
# PI5P4Ka inh: PI5P4K alpha (human) kinase inhibition; 330,000 compounds, 1.2% hits; P48426; max response, %; PI5P4Kalpha enzyme, ADP-Glo luminescence, 60 min; hits give low values; active means max response of -50% or lower; inconclusive means between -30% and -50%; inactive means -30% or higher; further: value at the top dose of about 77 µM; on the % scale 0 is the no-effect control and ±100 the full control effect
#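 Luminescence from ADP-Glo served as readout of PI5P4Kalpha activity in a qHTS format. Reaction: enzyme, substrate, compound, ATP at 5 microM final, 60 min at RT.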
# * = called active by the depositor; u = inconclusive; x = no result given; [ ] = another dose, or the depositor's remark. This is a sample that favours compounds with a hit; in the whole collection about 12% have one here. Unless noted, the call rests on the fitted dose curve; in most records, active means well fitted curve in the direction sought with a large enough effect; inconclusive means small, poorly fitted or top-dose-only effect, or another doubt; inactive means no such curve, though single readings can be large; an effect the other way counts as inactive or inconclusive.
SMILES,HP1b chromo inh,PLK1 PBD inh,JMJD2A Tudor inh,BAZ2B inh,G9a block,PI5P4Ka inh
COc1ccc(NC(=O)c2c(C)oc3ccc(O)c(CN4CCCCCC4)c23)cc1Cl,-4.1%,x,-30.9%,u,-29.5%[59 µM],x
c1ccc(CN2CCOCCOCCOCC2)cc1,16.3%,-2.3%,-11.0%,3.8%,47.5%[59 µM],1.9
COc1cc(OC)c(OC)cc1CN1CCN(c2ccc(F)cc2)CC1,u,-0.3%,44.7µM*,50.1µM*,28.2µM*,0.3
CC[C@H](C)/C=C/C1=CC2=C(Cl)C(=O)[C@@]3(C)OC(=O)C(C(=O)[C@H](C)[C@@H](C)O)=C3C2=CO1,u,5.97µM*,56.2µM*,x,x,-80.7*
O=C(NCc1ccccc1Cl)c1ccccc1NC(=O)c1nsc2ccccc12,21.3%[57 µM],x,-9.1%,-0.6%,0.6%[59 µM],x
O=C(COC(=O)CNC(=O)c1ccc(Cl)c([N+](=O)[O-])c1)NCC1CCCO1 (stereo not drawn),36.8%,-5.7%,-9.1%,-2.1%,9.6%[12.7 µM],2.5
Cc1ccc(S(=O)(=O)N2CCN(S(=O)(=O)N3CCCCC3)CC2)cc1,25.5%,0.7%,-10.2%,10.5%,12.0%[59 µM],-13.4
CCCCCn1c(CN2CCN(c3ccc(OC)cc3)CC2)nc2c1c(=O)[nH]c(=O)n2C,15.8%,x,u,-35.0%,u,x
O=C(NC1CCCCC1)N(CCO)Cc1cc2cc3c(cc2[nH]c1=O)OCCO3,24.8%,4.1%,9.5%,-4.4%,-22.5%[59 µM],0.0
CNC(=S)N(CCc1c(C)[nH]c2ccc(C)cc12)Cc1cc(OC)c(OC)c(OC)c1,-14.1%,3.4%,u,39.8µM*,50.1µM*,-3.1
Cc1nc2c(C(=O)N3CCOCC3)cnn2c(C)c1Cc1ccc(Cl)cc1,14.3%,-3.9%,-1.9%,-6.7%,2.8%[12.7 µM],x
CNC(=S)N(CCc1ccc(OC)c(OC)c1)Cc1cc2c(C)cc(C)cc2[nH]c1=O,25.8%,4.0%,4.8%,u,u,1.8
OCc1ccccc1OCCCN1CCC(Cc2ccccc2)CC1,u,0.9%,22.4µM*,u,35.5µM*,2.7
O=C(CCCN1C(=O)/C(=C\c2ccccc2)SC1=S)N1CCOCC1,u,-18.0%,u,x,x,-0.5
C/C(=N\NC(N)=S)C1=CCC2C3CC[C@H]4CC(O)CC[C@]4(C)C3CC[C@]12C (stereo partly drawn),u,16.8µM*,-18.5%,-1.3%,8.91µM*,-18.6
COC(=O)c1ccc(NC(=O)CCc2nnc3ccc(N4CCC5(CC4)OCCO5)nn23)cc1,19.8%,-27.1%,-26.0%,-12.9%[57.1 µM],-5.4%,-2.0
CC(C)CN(CC(C)C)S(=O)(=O)c1ccc(C(=O)Nc2sc3c(c2C(N)=O)CC(C)(C)NC3(C)C)cc1,-4.0%,x,-24.2%,4.8%,3.6%[59 µM],x
CCCOc1ccc(C(=O)NNC(=S)NC(=O)CC)cc1,20.7%,-8.1%,31.6µM*,13.7%[57.1 µM],8.91µM*,x
COc1ccc(NC(=S)N(CCCN2CCC(C)CC2)Cc2cccs2)cc1Cl,-9.3%,16.8µM*,-24.7%,-34.5%,u,0.2
Cc1ccc(C(=S)NCS(=O)(=O)c2ccc(C)cc2)cc1,-10.2%,u,u,u,39.8µM*,x
CCOc1ccc2c(c1)n(CO)c(=S)n2CO,6.2%,-12.4%,79.4µM*,-0.3%,2.24µM*,0.2
COc1ccc(CCN2C(=O)/C(=C\c3ccco3)SC2=S)cc1OC,-21.9%,-11.2%,-30.3%,8.91µM*,44.7µM*,-1.7
CC(NO)/C(=N\O)c1cccs1 (stereo not drawn),u,-3.2%,79.4µM*,u,3.98µM*,x
O=C(CSc1nc2ccccc2nc1Cc1ccc(Cl)cc1)N1CCN(c2ccccc2F)CC1,30.5%[57 µM],x,-3.6%,5.8%,-1.0%[59 µM],x
CN1CCN(C(=S)NC(=O)/C=C/c2cccs2)CC1,23.5%,-23.0%,u,-17.3%,50.1µM*,-20.1
COc1ccc(N(C(C)C(=O)NCc2ccco2)S(C)(=O)=O)cc1 (stereo not drawn),35.8%,-7.0%,-14.8%,-30.3%,50.1µM*,0.1
CO[C@H]1CN(C)C(=O)c2cc(NC(=O)c3ccccc3)ccc2OC[C@H](C)NC[C@@H]1C,x,-7.5%,x,x,x,0.1
